Compound activity: PubChem, several laboratories
Anthrax LF inh2: blocks Bacillus anthracis lethal factor protease; P15917; multiplex microsphere protease cleavage assay, LF; inhibition, % at 10 µM; 360,000 compounds, 0.12% hits; note: plate controls were buffer without enzyme for full effect and enzyme alone for no effect
Autofluor counter: flagged as autofluorescent in microsphere protease counterscreen; compound autofluorescence counterscreen, microsphere flow cytometry; hits give high values; fluorescence intensity (test concentration not listed); 360,000 compounds, 3.1% hits; in the data active = fluorescence intensity above about 16000; inconclusive = no clear call, values can overlap the other calls
SARS 3CLpro inh: SARS-CoV 3CLpro protease inhibition; AID 1706; P0C6X7; inhibition, % at 6 µM; recombinant SARS-CoV 3CLpro, quenched FRET peptide cleavage; 290,000 compounds, 0.14% hits; in the data active = inhibition above about 12%
BoNT-F LC inh: inhibitors of Botulinum neurotoxin F light chain protease. Multiplex microsphere protease cleavage assay, flow cytometry. inhibition, % at 10 µM. 360,000 compounds, 0.22% hits. AID 588497; in the data active = inhibition above about 35%, passing the limit was not always enough; inconclusive = no clear call, values can overlap the other calls; note: plate controls were buffer without enzyme for full effect and enzyme alone for no effect
BoNT-A LC inh2: blocks Botulinum neurotoxin A light chain protease; multiplex microsphere protease substrate cleavage, flow cytometry; inhibition, % at 10 µM; 360,000 compounds, 0.17% hits; note: plate controls were buffer without enzyme for full effect and enzyme alone for no effect
CCHFV vOTU inh: CCHFV vOTU protease inhibition. inhibition, % at 11.5 µM. 370,000 compounds, 0.55% hits. Pep-AMC fluorescence; in the data active = inhibition above about 30%; note: 0% = vehicle wells with enzyme and 100% = no enzyme wells
* marks the source's active call; other numbers are inactive results; u = inconclusive; x = not tested or not shown. Hits are enriched below; roughly 3.9% of the tested compounds scored in any of these assays. Cut-off read from the data, not from the text of the source, unless noted: active = inhibition above about 30%; inconclusive = no clear call, values can overlap the other calls; inactive = below that.

SMILES	Anthrax LF inh2	Autofluor counter	SARS 3CLpro inh	BoNT-F LC inh	BoNT-A LC inh2	CCHFV vOTU inh
CCOC(=O)CSc1nnc(CSc2nc3sc4c(c3c(=O)[nH]2)CCC4)n1C	5	9729	-1	7	0	-3
CC(C)C[C@H]1COc2cc(Br)ccc2S(=O)(=O)N1Cc1cn(Cc2ccco2)nn1	x	x	x	x	x	7
CCOc1cc(C2C(C(=O)N3CCCCC3)=C(C)NC3=C2C(=O)CCC3)cc(Br)c1O (stereo unspecified)	-1	24537*	0	-5	-3	2
Cc1cccc(NC(=O)C2C(C(=O)O)C3C=CC2C32CC2)c1C (stereo unspecified)	7	5639	3	2	0	13
CCOc1ccccc1OCC(=O)Nc1ccc(S(=O)(=O)Nc2nc(C)cc(C)n2)cc1	-2	20817*	5	-3	-2	2
CC(C(N)=O)N1c2cccc3cccc(c23)S1(=O)=O (stereo unspecified)	-6	4510	-1	-5	0	-12
Cc1cc(C(=O)O[C@@H]2CCC[C@@]3(C(=O)N(Cc4ccccc4)c4ccccc43)[C@H]2NC(=O)CCc2ccccc2)no1	x	x	x	x	x	13
CCN(CC)S(=O)(=O)c1cc(NC(=O)C(=O)c2c(-c3ccccc3)cc3ccccn23)ccc1C	-3	25900*	4	-10	-4	5
Cc1cccc(-c2cccc3c4c([nH]c23)[C@@H]2C[C@H](N(C)C(=O)NC3CCCCC3)[C@H]([C@H](C)O)C(=O)N2CC4)c1	x	x	x	x	x	-2
CC1CCCN(C(=O)CCS(=O)(=O)Cc2ccccc2)C1 (stereo unspecified)	-3	16402*	-6	2	0	-1
CCN(CC)CC(=O)n1c2c(c3ccccc31)CCCC2	0	2890	4	-6	0	0
CCCCn1c(CN2CCN(c3cccc(Cl)c3)CC2)nc2c1c(=O)n(C)c(=O)n2C	-12	19625*	-2	7	6	1
CCCC(=O)NC(c1cccs1)c1cc([N+](=O)[O-])c2cccnc2c1O (stereo unspecified)	-4	7550	-2	-13	-2	22
Cn1ccc2ccc(-c3ccc4c(c3)[C@]3(CCC[C@@H](OCc5ccccc5)[C@@H]3NC(=O)CCc3ccccc3)C(=O)N4Cc3ccccc3)cc21	x	x	x	x	x	4
COc1cccc(OC)c1C(=O)N1CCN(c2c(Cc3ccccc3)c(C)nc3ncnn23)CC1	-7	26771*	-4	-15	-13	-21
Cc1ccc(Cn2cc(COC(=O)NCCc3c[nH]c4ccccc34)nn2)cc1	x	x	x	x	x	4
CCCCCc1c2c(cc(O)c1C(=O)O)OC(=O)c1cc(C(=O)CCCC)c(OC)cc1O2	1	5331	x	1	1	23
O=C(CN1C(=O)CCSc2ccccc21)Nc1ccc(Cl)cc1	x	x	x	x	x	6
N/C(=N\OC(=O)Cc1ccccc1)c1cccnc1	-7	20077*	2	6	7	4
CC[n+]1c(/C=C/c2ccc(N(C)C)cc2)ccc2ccccc21	4	2511	-1	-16	12	11
CN1C(=S)SC(N(O)C(=O)NC2CCCCC2)C1(C)C (stereo unspecified)	1	21404*	-1	7	u	-4
O=C(c1ccc(Br)cn1)N1CCC(Oc2cccnc2)CC1	x	x	x	x	x	6
Cc1ccc(C(C#N)N2CCOCC2)cc1 (stereo unspecified)	1	22170*	3	2	1	-11
Cn1c(SCc2ccc(Br)cc2)nnc1-c1cccs1	-4	16457*	-2	3	1	25
C[N+]1(CC(=O)Nc2ccc(F)cc2)CCN(C(=O)c2ccco2)CC1	-2	16539*	1	3	0	1
SMILES	Anthrax LF inh2	Autofluor counter	SARS 3CLpro inh	BoNT-F LC inh	BoNT-A LC inh2	CCHFV vOTU inh
Nc1nc(CN2CCN(Cc3ccccc3)CC2)nc(Nc2ccccc2)n1	0	19782*	-1	9	7	-4
O=C1/C(=C\c2ccc(-c3ccccc3Cl)o2)SC(=S)N1CC1CCCO1 (stereo unspecified)	59*	4106	-1	-46	189*	4
Nc1cccc(Oc2c(F)c(F)c(Oc3cccc(N)c3)c(F)c2F)c1	u	3904	3	38*	10	1
CCOC(=O)N1CCC(n2c(SCC(=O)NCc3ccco3)nc3ccsc3c2=O)CC1	-3	23599*	-4	-1	-1	x
Cc1ccc(C(=O)Nc2nc3ccc(S(C)(=O)=O)cc3s2)s1	-1	21772*	1	3	2	6
CC(C)CC(=O)NC(Nc1ccccc1F)C(Cl)(Cl)Cl (stereo unspecified)	-7	3128	3	0	-1	8
CCOC(=O)N1CCC(Nc2ncnc3c2cnn3-c2ccccc2)CC1	0	26060*	-6	-8	u	-3
COC(=O)CN1C(=O)C2(C(C#N)=C(N)Oc3ccccc32)C2=C1CC(C)(C)CC2=O (stereo unspecified)	-3	22010*	0	3	2	-4
COc1ccc(-c2nnc(NC(=O)c3cc(C)on3)s2)cc1	-2	17016*	-1	-3	u	18
CCN(CC)c1ccc(C=Nc2ccccc2)c(O)c1	25	3510	2	28	26	9
CCc1nc(N)c(C#N)c(-c2ccc(F)cc2)c1C	-3	2821	-1	-3	0	-3
O=C(O)c1ccc(F)c(S(=O)(=O)Nc2ccccc2Cl)c1	0	23288*	0	0	0	1
O=S(=O)(Cc1ccccc1)N1CCN(C/C=C/c2ccccc2)CC1	-1	25473*	-3	-8	-5	-1
Cc1nnc(NC(=O)C2=COCCO2)s1	1	4960	x	u	1	-2
Cc1nc2ncnn2c(C)c1CCC(=O)NC(C)c1ccc2c(c1)OCCO2 (stereo unspecified)	-1	22862*	4	-1	-1	-7
CC1(C(=O)CSc2nc3ccccc3s2)CCC(=O)O1 (stereo unspecified)	0	2988	7	3	1	1
Cc1cccc(-c2nnc(NC(=O)c3ccc(Cl)cc3)o2)c1	-3	16877*	0	-9	-2	-4
Cc1cc(OC(=O)CCNC(=O)OC(C)(C)C)c2c3c(c(=O)oc2c1)CCC3	-2	22958*	2	0	2	-6
CCOC(=O)N1CCC(Nc2nc(OC)nc(OC)n2)CC1	-3	22300*	0	1	u	7
COC(=O)[C@H](C)NC(=O)[C@H](CC(C)C)NC(=O)OC(C)(C)C	x	x	x	x	x	4
CCCCNc1oc(-c2ccc(OC)cc2)nc1S(=O)(=O)c1ccccc1	-1	21088*	6	-2	-1	-9
CCOc1ccc(CCNC(=O)c2cc3ccsc3n2C)cc1OC	x	x	x	x	x	11
Fc1ccc(-c2n[nH]c(=S)n2N=Cc2ccc(-c3ccccc3)cc2)cc1	x	x	x	x	x	7
